Results: PubChem BioAssay (NCI)
The panel holds about 79,000 compounds, 15% with a hit somewhere; the sample as a whole holds those more often. Activity calls are given as the source filed them. No stated cut-off is given here; in the data, active means growth inhibition above about 70%; inactive means the rest.

How the values were obtained:
[1] = NCI Yeast Anticancer Drug Screen. Data for the rad52 strain (AID 147);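 further: 0% = growth of vehicle-treated control cultures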; details: S. cerevisiae rad52 mutant growth inhibition, active compounds read high
Method in brief: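 Genetically altered yeast (DNA damage repair defect) treated with compound; inhibition calculated relative to vehicle.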

[2] = NCI Yeast Anticancer Drug Screen. Data for the wt1 strain (AID 149);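 further: 0% = growth of vehicle-treated wt1 cultures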; details: S. cerevisiae wt1 strain (SPY 50644) growth inhibition, active compounds read high
Method in brief: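 Vehicle-normalised growth inhibition; strain wt1; compound exposure.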

[3] = NCI Yeast Anticancer Drug Screen. Data for the rad50EPP+ strain (AID 151);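 further: 0% = growth of vehicle-treated control cultures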; details: S. cerevisiae rad50 mutant strain, active compounds read high
Method in brief: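 Strain rad50EPP+; compound exposure; % growth inhibition vs vehicle.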

[4] = NCI Yeast Anticancer Drug Screen. Data for the mgt1 strain (AID 153); details: S. cerevisiae mgt1 mutant growth inhibition, active compounds read high
Method in brief: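 Read-out: yeast growth inhibition vs vehicle control. Strain mgt1, drawn from a panel altered in DNA damage repair or cell cycle control.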

[5] = NCI Yeast Anticancer Drug Screen. Data for the rad50 strain (AID 155);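 further: 0% = growth of vehicle-only cultures of the same strain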; details: S. cerevisiae rad50 strain growth inhibition, active compounds read high
Method in brief: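 A DNA repair-deficient yeast mutant serves as the test organism; compound-induced growth inhibition is calculated against vehicle-treated cells.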

[6] = NCI Yeast Anticancer Drug Screen. Data for the mec2-1 strain (AID 157); details: S. cerevisiae mec2-1 strain, active compounds read high
Method in brief: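 Cells of the genetically defined mec2-1 yeast strain are incubated with test compound. Inhibition of growth is calculated against vehicle-treated controls.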

[7] = NCI Yeast Anticancer Drug Screen. Data for the rad14 strain (AID 159);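 further: 0% = growth of vehicle-treated control cultures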; details: S. cerevisiae rad14 strain growth inhibition, active compounds read high
Method in brief: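 Vehicle-treated cultures served as the baseline for growth inhibition of a DNA repair-mutant yeast strain exposed to each compound.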

[8] = NCI Yeast Anticancer Drug Screen. Data for the sgs1 mgt1 strain (AID 161);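 further: 0% = growth of cultures given vehicle only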; details: S. cerevisiae sgs1 mgt1 strain, active compounds read high
Method in brief: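 Genetically altered yeast, compound exposure, growth inhibition relative to vehicle.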

[9] = NCI Yeast Anticancer Drug Screen. Data for the CLN2oe strain (AID 163);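 further: 0% = growth of vehicle-only control cultures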; details: S. cerevisiae CLN2oe strain, active compounds read high
Method in brief: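 Strain altered in cell-cycle control, incubated with compound; growth compared to solvent-treated controls.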

[10] = NCI Yeast Anticancer Drug Screen. Data for the cln2 rad14 strain (AID 165);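 further: 0% = growth equal to vehicle treated cultures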; details: S. cerevisiae cln2 rad14 strain, active compounds read high
Method in brief: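 The screen exposed genetically defined yeast (cln2 rad14) to test compounds and scored growth inhibition relative to vehicle-treated controls.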

[11] = NCI Yeast Anticancer Drug Screen. Data for the bub3 strain (AID 167); details: S. cerevisiae bub3 mutant strain, active compounds read high
Method in brief: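 Inhibition values come from growth of compound-treated mutant yeast normalised to vehicle-treated controls.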

[12] = NCI Yeast Anticancer Drug Screen. Data for the wt2 strain (AID 169);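 further: 0% = growth of vehicle-treated yeast cultures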; details: S. cerevisiae wt2 strain growth inhibition, active compounds read high
Method in brief: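 Steps: yeast strain treated with compound; growth recorded; inhibition calculated relative to cultures given vehicle alone.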

[13] = NCI Yeast Anticancer Drug Screen. Data for the mlh1 strain (AID 171);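 further: 0% = growth of vehicle-treated control cultures of the same strain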; details: S. cerevisiae mlh1 strain growth inhibition, active compounds read high
Method in brief: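 Yeast screen: mutant strain plus compound, growth scored against vehicle control wells.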

[14] = NCI Yeast Anticancer Drug Screen. Data for the sgs1 strain (AID 173);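 further: 0% = growth of vehicle-only control cultures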; details: S. cerevisiae sgs1 mutant, active compounds read high
Method in brief: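 Inhibition of yeast growth served as the measure. The mutant strain was treated with each compound, and growth was normalised to cultures receiving vehicle alone.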

[15] = NCI Yeast Anticancer Drug Screen. Data for the mlh1 rad18 strain (AID 175); details: S. cerevisiae mlh1 rad18 strain growth inhibition, active compounds read high
Method in brief: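 Compound-treated yeast growth, normalised to vehicle controls. Strain bears defined DNA repair mutations.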

[16] = NCI Yeast Anticancer Drug Screen. Data for the rad18 strain (AID 177); details: S. cerevisiae rad18 mutant growth inhibition, active compounds read high
Method in brief: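 Inhibition values reflect reduced yeast growth compared with vehicle-treated controls, using a strain engineered with a DNA damage repair defect.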

[17] = at 5.0 µM (retest, dose inferred, filed as 0.5)
[18] = at 50.0 µM (retest, dose inferred, filed as 5.0)

Measured: growth inhibition

Cc1cc(C)c(N2C(=O)CC(Sc3ccccc3N)C2=O)c(C)c1 (stereo unspecified)
inactive: [1]; at 1.2 µM -27% | [1]; at 3.7 µM -20% | [1]; at 11.0 µM -31% | [1]; at 33.0 µM -14% | [1]; at 100.0 µM -22% | [2]; at 1.2 µM -53% | [2]; at 3.7 µM -52% | [2]; at 11.0 µM -58% | [2]; at 33.0 µM -62% | [2]; at 100.0 µM -45% | [3]; at 1.2 µM -15% | [3]; at 3.7 µM -13% | [3]; at 11.0 µM -16% | [3]; at 33.0 µM -11% | [3]; at 100.0 µM 1% | [4]; at 1.2 µM -57% | [4]; at 3.7 µM -57% | [4]; at 11.0 µM -57% | [4]; at 33.0 µM -38% | [4]; at 100.0 µM -21% | [5]; at 1.2 µM -34% | [5]; at 3.7 µM -30% | [5]; [17] 37% | [5]; at 11.0 µM -33% | [5]; at 33.0 µM -42% | [5]; [18] 41% | [5]; at 50.0 µM 30.1% | [5]; at 100.0 µM -27% | [6]; at 1.2 µM -42% | [6]; at 3.7 µM -44% | [6]; [17] 45% | [6]; at 11.0 µM -45% | [6]; at 33.0 µM -36% | [6]; [18] 48% | [6]; at 50.0 µM 48.5% | [6]; at 100.0 µM -24% | [7]; at 1.2 µM -59% | [7]; at 3.7 µM -53% | [7]; at 11.0 µM -53% | [7]; at 33.0 µM -56% | [7]; at 100.0 µM -45% | [8]; [17] 0% | [8]; at 50.0 µM 42.9% | [9]; at 1.2 µM -16% | [9]; at 3.7 µM -11% | [9]; at 11.0 µM -2% | [9]; at 33.0 µM 14% | [9]; at 100.0 µM -2% | [10]; [17] 34% | [10]; at 50.0 µM 6.4% | [11]; at 1.2 µM -48% | [11]; at 3.7 µM -43% | [11]; [17] -26% | [11]; at 11.0 µM -51% | [11]; at 33.0 µM -48% | [11]; at 50.0 µM 51.6% | [11]; at 100.0 µM -51% | [12]; at 1.2 µM -14% | [12]; at 3.7 µM -19% | [12]; at 11.0 µM -1% | [12]; at 33.0 µM -8% | [12]; at 100.0 µM 19% | [13]; at 1.2 µM -33% | [13]; at 3.7 µM -27% | [13]; at 11.0 µM -27% | [13]; at 33.0 µM -23% | [13]; at 100.0 µM 1% | [14]; at 1.2 µM -37% | [14]; at 3.7 µM -41% | [14]; at 11.0 µM -34% | [14]; at 33.0 µM -28% | [14]; at 100.0 µM -21% | [15]; [17] 24% | [15]; [18] 44% | [15]; at 50.0 µM 34.3% | [16]; at 1.2 µM -54% | [16]; at 3.7 µM -45% | [16]; at 11.0 µM -38% | [16]; at 33.0 µM -47% | [16]; at 100.0 µM -44%
active: [8]; [18] 91% | [10]; [18] 76% | [11]; [18] 91%

O=S(=O)(c1cc(Cl)ccc1O)c1cc(Cl)ccc1O
active: [1]; at 3.7 µM 91% | [1]; at 11.0 µM 99% | [1]; at 33.0 µM 99% | [1]; at 100.0 µM 99% | [2]; at 3.7 µM 89% | [2]; at 11.0 µM 99% | [2]; at 33.0 µM 99% | [2]; at 100.0 µM 99% | [4]; at 3.7 µM 92% | [4]; at 11.0 µM 99% | [4]; at 33.0 µM 99% | [4]; at 100.0 µM 99% | [5]; at 3.7 µM 91% | [5]; at 11.0 µM 98% | [5]; at 33.0 µM 97% | [5]; [18] 99% | [5]; at 50.0 µM 99.5% | [5]; at 100.0 µM 99% | [6]; at 3.7 µM 93% | [6]; at 11.0 µM 99% | [6]; at 33.0 µM 98% | [6]; [18] 100% | [6]; at 50.0 µM 99.7% | [6]; at 100.0 µM 100% | [7]; at 3.7 µM 96% | [7]; at 11.0 µM 99% | [7]; at 33.0 µM 99% | [7]; at 100.0 µM 100% | [8]; [17] 75% | [8]; [18] 100% | [8]; at 50.0 µM 99.5% | [9]; at 3.7 µM 89% | [9]; at 11.0 µM 99% | [9]; at 33.0 µM 100% | [9]; at 100.0 µM 99% | [10]; [18] 99% | [10]; at 50.0 µM 98.9% | [11]; at 3.7 µM 91% | [11]; at 11.0 µM 98% | [11]; at 33.0 µM 99% | [11]; [18] 99% | [11]; at 50.0 µM 99.4% | [11]; at 100.0 µM 99% | [12]; at 3.7 µM 85% | [12]; at 11.0 µM 97% | [12]; at 33.0 µM 99% | [12]; at 100.0 µM 100% | [13]; at 3.7 µM 85% | [13]; at 11.0 µM 99% | [13]; at 33.0 µM 99% | [13]; at 100.0 µM 99% | [14]; at 3.7 µM 91% | [14]; at 11.0 µM 99% | [14]; at 33.0 µM 99% | [14]; at 100.0 µM 99% | [15]; [17] 82% | [15]; [18] 99% | [15]; at 50.0 µM 99.7% | [16]; at 3.7 µM 84% | [16]; at 11.0 µM 98% | [16]; at 33.0 µM 99% | [16]; at 100.0 µM 99%
inactive: [1]; at 1.2 µM 24% | [2]; at 1.2 µM 1% | [3]; at 1.2 µM -1% | [3]; at 3.7 µM 5% | [3]; at 11.0 µM 12% | [3]; at 33.0 µM 14% | [3]; at 100.0 µM 45% | [4]; at 1.2 µM 15% | [5]; at 1.2 µM 27% | [5]; [17] 52% | [6]; at 1.2 µM 30% | [6]; [17] 35% | [7]; at 1.2 µM 9% | [9]; at 1.2 µM 23% | [10]; [17] 23% | [11]; at 1.2 µM 20% | [11]; [17] 48% | [12]; at 1.2 µM 7% | [13]; at 1.2 µM 21% | [14]; at 1.2 µM 26% | [16]; at 1.2 µM 26%
